Assay [1] is described as follows: Cell Viability - LYMP1-002 - Assay at 24 hr (AID 993). The settings on record: LYMP1-002 lymphoblastoid cells viability; series mostly up to 92.2 µM. A digest of the protocol:
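qHTS, LYMP1-002 lymphoblastoid, 24 h cpd, 37 C, CellTiter-Glo ATP luminescence; AC50 via Hill eq.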

Assay [2] in a line: Cell Viability - LYMP1-002 - Assay at 40 hr (AID 994). Also: nearly all actives have a fitted effect of over 60% in size. To be noted: LYMP1-002 lymphoblastoid cell viability; series mostly up to 92.2 µM. Summed up:
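Viability in the human lymphoblastoid line was measured as intracellular ATP via CellTiter-Glo after 40 hr compound exposure. Tetraoctylammonium bromide served as positive control.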

The target in assay [3] is ATP-dependent 6-phosphofructokinase (Trypanosoma brucei brucei) (UniProt O15648). Put plainly: qHTS Assay to Find Inhibitors of T. brucei phosphofructokinase: hit validation (AID 492961).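 Also: luminescence reports ADP formed as PFK phosphorylates fructose-6-phosphate with ATP.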 The settings on record: T. brucei PFK, ADP-Glo luminescence; series mostly up to 24.3 µM. A digest of the protocol: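 PFK 1.25 nM, F6P 0.5 mM, ATP 0.1 mM, MgCl2 5 mM, 0.1 M TEA pH 8.0, Tween20 0.01%, BSA 0.1%; 45 min RT. ADP-Glo two-step detection, luminescence. qHTS titration; curve fitting with curve-class categorization.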

In the next assay the test system is 3D7. Put plainly: qHTS profiling for inhibitors of Plasmodium falciparum proliferation (AID 504749). Also: nearly all actives have a fitted effect of over 60% in size. Also: potency is read from the fitted curve at half-maximal effect. The settings on record: P. falciparum in erythrocytes, SYBR Green DNA, 72 h; series mostly up to 12.8 µM. Summed up: (§1)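 P. falciparum-infected erythrocytes (0.3% parasitemia, 2.5% hematocrit final) were exposed to compounds for 72 h at 37 C in 5% CO2, then lysed with SYBR Green buffer overnight at room temperature; parasite DNA fluorescence was normalized to artemisinin and DMSO controls.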

The test system of another assay is C2A. Described as above. The settings on record: P. falciparum in erythrocytes, SYBR Green DNA, 72 h; series mostly up to 12.8 µM. A digest of the protocol: as §1
The subject of another assay is CP191. The assay is described as above. To be noted: P. falciparum in erythrocytes, SYBR Green DNA, 72 h; series mostly up to 12.8 µM. A digest of the protocol:
as §1

For the next assay, the system named is CP201. The assay is described as above. The settings on record: P. falciparum in erythrocytes, SYBR Green DNA, 72 h; series mostly up to 12.8 µM. A digest of the protocol:
as §1

Another assay has as its system CP250. The assay is described as above. To be noted: P. falciparum in erythrocytes, SYBR Green DNA, 72 h; series mostly up to 12.8 µM. Summed up:
as §1

Another assay has as its system CP256. The description is as above. The settings on record: P. falciparum in erythrocytes, SYBR Green DNA, 72 h; series mostly up to 12.8 µM. A digest of the protocol: as §1
In a further assay the test system is CP262. The description is as above. To be noted: P. falciparum in erythrocytes, SYBR Green DNA, 72 h; series mostly up to 12.8 µM. Summed up: as §1
A further assay deals with CP286. The description is as above. To be noted: P. falciparum in erythrocytes, SYBR Green DNA, 72 h; series mostly up to 12.8 µM. Summed up:
as §1

A further assay has as its system CP329. The description is as above. The settings on record: P. falciparum in erythrocytes, SYBR Green DNA, 72 h; series mostly up to 12.8 µM. A digest of the protocol: as §1
For the next assay, the system named is Dd2. The assay is described as above. The settings on record: P. falciparum in erythrocytes, SYBR Green DNA, 72 h; series mostly up to 12.8 µM. A digest of the protocol:
as §1

The subject of a further assay is ECU. Described as above. To be noted: P. falciparum in erythrocytes, SYBR Green DNA, 72 h; series mostly up to 12.8 µM. A digest of the protocol: as §1
For the next assay, the system named is FAB9. Described as above. The settings on record: P. falciparum in erythrocytes, SYBR Green DNA, 72 h; series mostly up to 12.8 µM. Summed up:
as §1

Another assay relates to HB3. The description is as above. To be noted: P. falciparum in erythrocytes, SYBR Green DNA, 72 h; series mostly up to 12.8 µM. Summed up: as §1
In another assay the test system is JCK. Described as above. To be noted: P. falciparum in erythrocytes, SYBR Green DNA, 72 h; series mostly up to 12.8 µM. Summed up:
as §1

The subject of a further assay is PAD. The description is as above. The settings on record: P. falciparum in erythrocytes, SYBR Green DNA, 72 h; series mostly up to 12.8 µM. A digest of the protocol:
as §1

The next assay concerns PC15. Described as above. To be noted: P. falciparum in erythrocytes, SYBR Green DNA, 72 h; series mostly up to 12.8 µM. A digest of the protocol:
as §1

For another assay, the system named is PC49. The description is as above. To be noted: P. falciparum in erythrocytes, SYBR Green DNA, 72 h; series mostly up to 12.8 µM. Summed up:
as §1

Results filed as inconclusive are left out. Activity calls are given as the source filed them. Calls follow the shape of the dose curve; as a rule, active = well fitted curve in the direction sought with a large enough effect; inconclusive = small, poorly fitted or top-dose-only effect, or another doubt; inactive = no such curve, though single readings can be large; an effect the other way counts as inactive or inconclusive.

ATP-dependent 6-phosphofructokinase (Trypanosoma brucei brucei), sequence (O15648 whole entry, looked up): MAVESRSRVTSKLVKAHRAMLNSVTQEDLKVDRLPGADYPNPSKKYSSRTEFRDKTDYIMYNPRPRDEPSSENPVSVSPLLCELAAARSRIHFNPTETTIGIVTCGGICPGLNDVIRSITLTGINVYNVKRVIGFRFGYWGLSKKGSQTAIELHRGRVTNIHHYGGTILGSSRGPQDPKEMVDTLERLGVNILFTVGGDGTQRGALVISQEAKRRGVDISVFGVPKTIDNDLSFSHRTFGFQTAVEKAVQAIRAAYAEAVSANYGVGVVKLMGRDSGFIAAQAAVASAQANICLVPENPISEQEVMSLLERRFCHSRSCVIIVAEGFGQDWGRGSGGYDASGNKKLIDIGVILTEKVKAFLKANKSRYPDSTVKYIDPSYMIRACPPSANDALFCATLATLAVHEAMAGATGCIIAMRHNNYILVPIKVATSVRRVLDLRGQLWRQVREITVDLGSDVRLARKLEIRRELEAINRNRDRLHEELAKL

As to `Cc1occc(=O)c1O`, the compound was called inactive in assay [1] and in [2].

With `C[N+](C)(C)CC(O)CC(=O)O` (stereo not given), in assay [3], the compound was classed as inactive. The Potency entry in the assay with 3D7, with C2A, in the assay on CP191, in the assay on CP201, with CP250 and in the assay with CP256 was “inactive” throughout. For the same compound, the Potency entry in the assay on CP262, in the assay with CP286, in the assay on CP329, in the assay with Dd2, in the assay on ECU and with FAB9 was “inactive” throughout. For the same compound, the Potency result in the assay with HB3, in the assay with JCK, in the assay on PAD, with PC15 and in the assay with PC49 was “inactive” each time.

Regarding `CN1[C@@H]2CC[C@H]1CC(OC(=O)[C@@H](O)c1ccccc1)C2` (stereo not given in full), the compound was called inactive in assay [3]. In addition, the Potency result in the assay with 3D7, with C2A, in the assay on CP191, in the assay with CP201, with CP250 and in the assay on CP256 was “inactive” each time. In addition, the Potency entry with CP262, with CP286, in the assay with CP329, with Dd2, in the assay on ECU and with FAB9 was “inactive” each time. The Potency result in the assay on HB3, in the assay on JCK, in the assay with PAD, in the assay on PC15 and in the assay with PC49 was “inactive” throughout.

On to `CC1=CC(=O)CC(C)(C)C1(O)/C=C/C(C)=C\C(=O)O` (stereo not given), for which the compound was called inactive in [1] and in assay [2].

Regarding `C[C@@H]1CCC[C@H](C)N1NC(=O)c1ccc(Cl)c(S(N)(=O)=O)c1`, the compound was called inactive in [3]. The Potency result in the assay on 3D7, in the assay on C2A, in the assay with CP191, in the assay on CP201, in the assay with CP250 and in the assay with CP256 was “inactive” each time. The Potency entry in the assay with CP262, with CP286, with CP329, with Dd2, with ECU and in the assay on FAB9 was “inactive” in each case. Besides, the Potency entry in the assay on HB3, in the assay with JCK, in the assay with PAD, with PC15 and in the assay with PC49 was “inactive” each time.

Consider `CC(C)N1CCN(c2ccc(OC[C@@H]3CO[C@@](Cn4cncn4)(c4ccc(Cl)cc4Cl)O3)cc2)CC1`, for which the outcome in assay [3] was inactive. Further, the Potency entry in the assay with 3D7, in the assay on C2A, with CP191, in the assay on CP201, with CP250 and with CP256 was “inactive” each time. In addition, the Potency result with CP262, with CP286, in the assay on CP329, with Dd2, in the assay on ECU and in the assay with FAB9 was “inactive” in each case. For the same compound, the Potency result in the assay with HB3, in the assay on JCK, in the assay with PAD, in the assay with PC15 and in the assay on PC49 was “inactive” each time.

For `CN(C)CC/C=C1\c2ccccc2CSc2ccccc21`, the compound was classed as inactive in [3]. Also, the Potency result in the assay with 3D7, with C2A, with CP191, with CP201, in the assay on CP250 and in the assay with CP256 was “inactive” each time. The Potency entry with CP262, in the assay on CP286, in the assay on CP329, with ECU, in the assay on FAB9 and with HB3 was “inactive” each time. Also, the Potency result in the assay with JCK, in the assay on PAD, in the assay on PC15 and in the assay on PC49 was “inactive” each time. Besides, in the assay on Dd2, the Potency was 1.78 µM (active).

Take `C=C(C)[C@H]1CC=C(C)C(=O)C1`: the call in assay [1] and in assay [2] was inactive.

`C=CC(C)(O)CCC=C(C)C` (stereo not given): the result in assay [1] and in [2] was inactive.

In the case of `COS(C)(=O)=O`, the outcome in assay [1] and in assay [2] was inactive.

For the origin of these results see PubChem BioAssay (NCATS).
